Source: PubChem BioAssay
Shown are actives, neighbours in structure and some others; about 1% of the full set was active somewhere.
Mtb hypoxia rep: inhibitors of hypoxia-regulated fluorescent reporter in Mycobacterium tuberculosis; AID 1159583; fluorescence inhibition, % (no concentration beside the values); M. tuberculosis hypoxia-regulated fluorescent reporter, fluorescence; hit rate 0.1% among 300,000; in the data active = fluorescence inhibition mostly above about 23%, no sharp cut-off; inactive = mostly below about 17%
Mtb bLac sens: beta-lactam sensitization of Mtb H37Rv. M. tuberculosis H37Rv growth with meropenem, percent inhibition. inhibition, % at 25 µM. hit rate 0.27% among 330,000. AID 434955; call rule not given here;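 also: growth measured after seven days incubation then overnight dye step; 0% = bacteria only wells and 100% = bacteria with antibiotic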
Sa ugtP lethal: compounds lethal to S. aureus RN4220 ugtP deletion mutant; OD600 growth, 16 h; growth inhibition, % (concentration not given with the values); hit rate 0.54% among 330,000; AID 1259309; in the data active = growth inhibition above about 68%;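 also: plate controls were untreated wells for no effect and antibiotic for full effect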
RN4220 kill: S. aureus RN4220 growth inhibition; OD600, 16 h; inhibition, % (no concentration beside the values); hit rate 0.33% among 330,000; in the data active = inhibition above about 85%;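 also: plate controls were untreated cells for no effect and reference antibiotic for full effect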
SSB-PriA inh: K. pneumoniae PriA-SSBct interaction inhibition. AlphaScreen SSBct-PriA binding, biotinylated peptide. inhibition, % at 33 µM. hit rate 0.6% among 430,000; in the data active = inhibition mostly above about 37%, no sharp cut-off; inactive = mostly below about 20%;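 also: plate controls were negative control peptide for no effect and reference peptide for full effect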
Starred values were filed as active, the others as inactive.

What do the screens show for `O=C(c1cc(-c2ccc(F)cc2)c[nH]1)N1CCC[C@H](Cc2nc(-c3ccsc3)no2)C1`?
SSB-PriA inh: 13.0

Results for COCCn1c(SCC(=O)Nc2ncn[nH]2)nc2ccsc2c1=O ?
SSB-PriA inh: -9.0

How did Cn1ncc(C#N)c1N=CN(Cc1ccccc1)Cc1ccccc1 do in these assays?
Sa ugtP lethal: 99.8*; RN4220 kill: 101.1*; SSB-PriA inh: -20.6

What do the screens show for `Cc1nc(C(C)C)c(C(=O)Nc2nc(-c3ccccn3)cs2)s1`?
SSB-PriA inh: 59.2*

How did CCc1cc2c(=O)[nH]c(-c3ccccn3)nc2s1 do in these assays?
Mtb hypoxia rep: 8.7; Mtb bLac sens: 92.1; Sa ugtP lethal: -20.0; RN4220 kill: 14.4; SSB-PriA inh: 66.3*

How did Oc1[nH]c2ccc(Br)cc2c1N=NC(=S)N1CCOCC1 do in these assays?
Mtb hypoxia rep: 38.5*; Mtb bLac sens: 45.9; Sa ugtP lethal: 36.7; RN4220 kill: 23.6; SSB-PriA inh: -1.4

Results for Cc1ccc(Cc2cnc(N3C(=N)SC(C)C3=O)s2)cc1 (stereo not given) ?
Mtb hypoxia rep: -3.5; Mtb bLac sens: 89.5; Sa ugtP lethal: 51.0; RN4220 kill: 58.3; SSB-PriA inh: -13.0

How did Cc1cc(C(=O)Nc2nc(-c3ccccn3)cs2)c(C)s1 do in these assays?
SSB-PriA inh: 62.1

How did CCN(CC)CCCNc1nc2cc(OC)c(OC)cc2c2nc(-c3cccnc3)nn12 do in these assays?
Mtb hypoxia rep: 39.3*; Mtb bLac sens: 89.2; Sa ugtP lethal: 50.9; RN4220 kill: 4.7; SSB-PriA inh: 4.7

How did O=C(Nc1nc(-c2ccccn2)cs1)c1ccc(Br)s1 do in these assays?
Mtb hypoxia rep: 24.9; Mtb bLac sens: 87.0; Sa ugtP lethal: 34.3; RN4220 kill: 53.8; SSB-PriA inh: 56.4*

Results for N=C1SCC(=O)N1c1ncc(Cc2cccc(Cl)c2)s1 ?
Mtb hypoxia rep: 16.4; Sa ugtP lethal: 98.2*; RN4220 kill: 96.8*; SSB-PriA inh: -5.9

Results for CCOC(=O)N1CCC(NC(=O)c2ccc(CS(=O)(=O)c3c(Cl)cccc3Cl)o2)CC1 ?
Mtb bLac sens: -5.6; Sa ugtP lethal: -9.6; RN4220 kill: 2.9; SSB-PriA inh: -17.4

What do the screens show for `Cc1nn(-c2ccccc2)c(C)c1Sc1ccccc1[N+](=O)[O-]`?
SSB-PriA inh: -1.0

What do the screens show for `Cc1ccc(CNc2nc3ccccc3n3cnnc23)cc1`?
Mtb hypoxia rep: 6.2; Mtb bLac sens: -0.4; Sa ugtP lethal: 9.6; RN4220 kill: 2.4; SSB-PriA inh: 98.3*

How did O=[N+]([O-])c1ccc(N2CCCCCC2)c2ncccc12 do in these assays?
Mtb hypoxia rep: 7.6; Mtb bLac sens: 4.3; Sa ugtP lethal: 9.4; RN4220 kill: 11.0; SSB-PriA inh: 42.0*

Results for CSC(=S)N/N=C(/c1ccccc1)c1ccccn1 ?
SSB-PriA inh: 108.0*

How did COc1cccc(NC2=Nc3cccc4cccc2c34)c1 do in these assays?
Mtb hypoxia rep: -3.3; Mtb bLac sens: 66.8; Sa ugtP lethal: -15.0; RN4220 kill: -0.5; SSB-PriA inh: 41.1*

Results for O=[N+]([O-])c1cc(C(F)(F)F)ccc1NC1CCN(Cc2ccccc2)C1 (stereo not given) ?
Mtb hypoxia rep: -4.4; Mtb bLac sens: 2.2; Sa ugtP lethal: 15.3; RN4220 kill: -1.8; SSB-PriA inh: 42.9*

How did CCCNC(=O)c1ccc(COc2ccc(Cl)cc2)o1 do in these assays?
Mtb hypoxia rep: -4.4; Mtb bLac sens: 9.6; Sa ugtP lethal: 9.7; RN4220 kill: 4.5; SSB-PriA inh: -16.6

What do the screens show for `CCOC(=O)c1csc(NC(=O)[C@H]2CCCN(c3cc(-n4cncn4)ncn3)C2)n1`?
SSB-PriA inh: -7.0

How did Fc1ccccc1Nc1nc(-c2ccccn2)cs1 do in these assays?
SSB-PriA inh: 77.1*

How did O=C(NCCC(O)c1ccsc1)c1ccccc1Cl (stereo not given) do in these assays?
SSB-PriA inh: -5.0
